AMA1-RON2 inh: inhibitors of Plasmodium falciparum AMA1-RON2 interaction; 360,000 compounds, 0.2% hits; AID 720542; Potency, µM (series often up to 58.2 µM), for inactives: top-dose activity change, negative = inhibition, most hits filed as inhibitors; AlphaScreen AMA1-biotinylated RON2 peptide binding;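 further: 0% = vehicle wells and -100% = peptide control; nearly all actives have a fitted effect of over 45% in size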
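AMA1 (3D7) with his tag at 25 nM final met compounds first, then biotinylated RON2 peptide at 25 nM; detection used donor plus acceptor beads, 10 µg/mL apiece, read by AlphaScreen after 30 min at room temperature.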
Pf growth 48h: P. falciparum growth inhibition at 48 hours (one generation); P. falciparum luciferase growth in erythrocytes, 48 h; Potency, µM (titrated, usually from 28.7 µM), without a hit: at the top dose activity change, negative = inhibition, actives largely listed as inhibitors; 310,000 compounds, 5.9% hits
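First compound was added to culture medium, then infected red cells at 0.1% parasitemia and 2% hematocrit (final). After incubation at 37 C under 5% CO2, luciferase detection reagent was dispensed and light output recorded.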
Pf growth 96h: P. falciparum growth inhibition at 96 hour, primary screen for plastid delayed-death inhibitors; P. falciparum luciferase reporter growth, 96 h; Potency, µM (series often up to 28.7 µM), for inactives: top-dose activity change, negative = inhibition, usual class: inhibitors; 320,000 compounds, 6.9% hits
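Luminescence readout: decreased luciferase signal marks inhibited growth of reporter-expressing P. falciparum in infected red cells (2% hematocrit, 0.05% parasitemia final), exposed to compound two generations (96 h, 37 C, 5% CO2).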
HCV inhibitor: HCV inhibition | Potency, µM (highest dose often 41.8 µM), inactives show at the top dose activity change, negative = inhibition, most hits filed as inhibitors | 340,000 compounds, 3.4% hits | AID 651820 | Huh7.5.1 HCVcc-Cre infection, luciferase reporter, 44 h
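Infectious HCV cell culture screen: compound-treated cells (1,000/well, pre-plated 4 h) are infected with HCVcc-Cre at roughly 0.5 moi and grown 44 h. Infection is quantified by luciferase signal after 15 min substrate incubation at room temperature.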
AmpC inh no detg: blocks E. coli AmpC beta-lactamase in detergent-free assay. 330,000 compounds, 0.52% hits. AmpC nitrocefin hydrolysis, absorbance 480 nm, 0.0001% Triton. Potency, µM (highest dose often 57.1 µM), without a hit: at the highest dose activity change, negative = inhibition, actives largely listed as inhibitors;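 further: plate controls were no compound for no effect and no enzyme for full effect; nearly all actives have a fitted effect of over 20% in size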
Target sequence (P00811 whole entry, looked up): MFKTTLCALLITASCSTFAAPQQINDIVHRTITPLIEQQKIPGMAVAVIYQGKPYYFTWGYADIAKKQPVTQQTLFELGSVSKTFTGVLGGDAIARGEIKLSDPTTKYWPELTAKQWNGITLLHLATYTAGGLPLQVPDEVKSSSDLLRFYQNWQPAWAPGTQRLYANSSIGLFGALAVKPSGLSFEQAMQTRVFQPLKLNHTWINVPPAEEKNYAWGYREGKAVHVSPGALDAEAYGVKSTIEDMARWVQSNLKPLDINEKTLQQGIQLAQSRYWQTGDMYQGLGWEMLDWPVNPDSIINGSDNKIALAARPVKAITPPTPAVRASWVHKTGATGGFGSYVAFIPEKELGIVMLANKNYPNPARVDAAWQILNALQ
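AmpC (5.3 nM in the dispensed reagent) in 20 mM phosphate pH 7.0 with 0.01% (detergent screen) or 0.0001% Triton X-100 was preincubated with compounds for 15 min at room temperature. Nitrocefin was then added from an 800 uM solution, and hydrolysis was followed at 480 nm.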
AmpC detergent: blocks E. coli AmpC beta-lactamase in detergent assay | AID 485294 | 370,000 compounds, 0.041% hits | AmpC hydrolysis of nitrocefin, absorbance 480 nm, 0.01% Triton | Potency, µM (titrated, usually from 114 µM), for inactives: at the top dose activity change, negative = inhibition, hits mostly inhibitors;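 further: 0% = no-compound wells and -100% = no-enzyme wells; nearly all actives have a fitted effect of over 25% in size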
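AmpC (5.3 nM in the dispensed reagent) in 20 mM phosphate pH 7.0 with 0.01% (detergent screen) or 0.0001% Triton X-100 was preincubated with compounds for 15 min at room temperature. Nitrocefin was then added from an 800 uM solution, and hydrolysis was followed at 480 nm.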
Active calls of the source: *; ? = inconclusive; . = no result given; ! = a repeat was not active; [ ] = dose if it differs, or a comment. In the library only some 11% were active in any assay of this set; here they are far more common. The call rests on the fitted dose curve; in most records, active means well fitted curve in the direction sought with a large enough effect; inconclusive means small, poorly fitted or top-dose-only effect, or another doubt; inactive means no such curve, though single readings can be large; an effect the other way counts as inactive or inconclusive. Unless noted, on the % scale 0 is the no-effect control and ±100 the full control effect; potency means the concentration at half of the fitted maximal effect.

SMILES	AMA1-RON2 inh	Pf growth 48h	Pf growth 96h	HCV inhibitor	AmpC inh no detg	AmpC detergent
O=C(CSc1nncn2c1cc1sccc12)Nc1ccc(Br)cc1F	.	.	.	.	.	14.9%
CCOC(=O)Cc1cnc(NC(=O)Cn2nnc(-c3ccc(OCC)cc3)n2)s1	-4.9%	0.0%	6.57µM*	-18.0%	-23.6%	-14.2%
CCn1nnc(-c2ccccc2NC(=O)c2cnccn2)n1	87.2%	.	.	11.2µM*	.	.
O=C(c1ccc(F)cc1)C1CCN(Cc2ccccc2F)CC1	-4.9%	.	.	.	.	.
O=[N+]([O-])c1cc(Cl)cc2c1nc(NCCO)c1ccccc12	-1.5%	-12.4%	40.3%	2µM*	107.7%	?
CCNc1c(NC(=O)COc2ccc(Cl)cc2)c(=O)oc2ccccc12	-0.9%	?	?	-14.5%	-30.7%	-5.0%
O=C(N/N=C/c1c[nH]c2ccccc12)c1ccccc1	12.9%	32.0%	0.7%	11.0%	-23.3%	2.2%
O=C(CC1CC2CCC1C2)N1CCN(S(=O)(=O)c2ccccc2[N+](=O)[O-])CC1 (stereo unspecified)	-4.2%	?	10.4µM*	11.8%	-5.5%	-9.1%
Cc1nc2ccccc2n1C1CCN(CC(=O)NCc2ccc(F)cc2)CC1	-5.7%	?	5.86µM*	-5.3%	113.9%	?
COC(=O)c1ccc(NC(=O)c2nn(C)c3c2CS(=O)(=O)c2ccccc2-3)cc1	.	.	.	.	.	12.1%
Cc1ccc(S(=O)(=O)CCC(=O)Nc2ccc(Br)cc2C)cc1	.	.	.	.	.	0.4%
CCOc1ccc(CCNC(=O)c2ccc(Cl)c(S(=O)(=O)N3CCOCC3)c2)cc1OCC	-0.1%	11.7µM*	?	?	8.2%	?
CCc1cc(=O)oc2c3c(cc(OCC(=O)NCCCCCC(=O)O)c12)OC(C)(C)CC3	-1.0%	?	?	-5.2%	-8.2%	-9.8%
COc1cc(N/N=C(\C)c2ccc(N)cc2)nc(-c2ccccc2)n1	-6.1%	-5.5%	?	11.2µM*	-46.8%	4.0%
COc1cccc(CN(C)C(=O)c2cc(S(=O)(=O)NCc3ccccc3)ccc2C)c1OC	56.8%	-9.2%	-17.8%	-17.6%	-0.2%	-11.0%
Cc1nc(N/N=C/c2ccccn2)sc1C	2.6%	-71.5%	-100.5%	?	-5.5%	-2.3%
COc1ccc(CNC(=O)CSc2nc(-c3ccc(OC)cc3)cc(C(F)(F)F)n2)cc1	.	.	.	.	.	5.7%
CCOC(=O)C1=C(COc2ccccc2)NC(=O)NC1c1ccc(Br)cc1 (stereo unspecified)	-2.4%	?	3.29µM*	-8.5%	-27.1%	?
Cc1nn(-c2ccccc2)c(C)c1C(=O)OCC(=O)NC12CC3CC(CC(C3)C1)C2	-0.3%	?	10.4µM*	-20.5%	39.0%	-0.7%
CCCCn1c(=N)n(CCOc2ccc(C)cc2)c2ccccc21	-7.4%	7.38µM*	13.7%	7.9%	34.5%	?
COC(=O)c1sccc1NC(=O)c1cc(-c2cccc(C)c2)nc2ccccc12	-13.3%	9.28µM*	-95.7%	7.3%	-17.1%	-7.2%
Cc1ccc(S(=O)(=O)N2CCOCC2)cc1N/N=C(\C#N)c1nc2ccccc2[nH]1	35.0%	?	3.29µM*	1.9%	-4.5%	-3.1%
COc1ccc(CN(Cc2cccn2C)S(=O)(=O)c2cccc(C(F)(F)F)c2)cc1	-15.9%	11.7µM*	?	?	-18.9%	-3.8%
O=C(/C=C/c1ccc(Cl)cc1)N1CCN(c2ccc([N+](=O)[O-])c(N3CCOCC3)c2)CC1	-2.2%	?	10.4µM*	7.94µM*	99.0%	-14.2%
COc1cccc2sc(N(Cc3cccnc3)C(=O)c3ccc(S(=O)(=O)N(C)C)cc3)nc12	.	.	.	.	.	3.0%
SMILES	AMA1-RON2 inh	Pf growth 48h	Pf growth 96h	HCV inhibitor	AmpC inh no detg	AmpC detergent
COc1ccc(-c2noc(CN(C(C)C)S(=O)(=O)c3ccc(Br)cc3)n2)cc1	.	.	.	.	.	20.6%
COCCCNC(=O)c1c(-c2ccccc2)c(-c2ccccc2)nn(C)c1=O	.	.	.	.	.	-2.0%
CC(C)Oc1ccc(CNC(=O)CCCN2C(=O)c3cccnc3Oc3ccc(Cl)cc32)cc1	.	.	.	.	.	5.2%
COCCn1c(=NC(=O)c2ccc(S(=O)(=O)N3CCCc4ccccc43)cc2)sc2cc(S(C)(=O)=O)ccc21	11.9%	3.29µM*	1.04µM*	-27.0%	-50.3%	-1.6%
CSc1ccc(C(=O)C2CCCN(S(=O)(=O)N(C)C)C2)cc1 (stereo unspecified)	2.9%	1.7%	23.9%	-20.6%	17.0%	-0.5%
CC(=O)Nc1ccc2[nH]c(C)c(CC=C(Cl)Cl)c(=O)c2c1	-22.0%	19.3%	.	-0.4%	-30.3%	-8.1%
COc1ccccc1NC(=S)NCCc1ccc(OC)c(OC)c1	-6.0%	2.62µM*	4.65µM*	-29.3%	-5.4%	5.6%
O=C(NCc1cccc(Cl)c1)NCc1noc2ccccc12	.	.	.	.	.	12.9%
COc1ccc(Br)cc1CNC(=O)Cn1ncn2nc(-c3cccs3)cc2c1=O	.	.	.	.	.	-4.3%
Cc1cc(C)nc(NC(=O)C(c2ccccc2)c2ccccc2)n1	-3.1%	3.3%	59.7%	1.7%	-29.9%	-4.0%
Cc1cc(C)cc(N(CC(=O)Nc2ccc(-c3nc4ccc(C)cc4s3)cc2)S(C)(=O)=O)c1	-0.8%[2.32 µM]	77.3%	4.15µM*	-25.9%	-29.7%	-16.1%
CC1CCCCN1S(=O)(=O)c1ccc(S(=O)(=O)N(Cc2ccccc2)Cc2ccco2)cc1 (stereo unspecified)	3.4%	10.4µM*	10.4µM*	1.4%	-58.9%	?

Screening data as filed in PubChem.
